Records with an inconclusive call do not appear. Where a call stands in place of a potency, no number is given. Calls of active or inactive are those of the source. Unless noted, calls come from the whole dose curve; as a rule, active = well fitted curve in the direction sought with a large enough effect in the repeat runs; inconclusive = weak or mixed curves; inactive = no such curve, though single readings can be large; an effect the other way counts as inactive or inconclusive.
Experiments:
[1] = qHTS assay to identify small molecule agonists of the estrogen receptor beta (ER-beta) signaling pathway - cell viability counter screen (AID 1259380); note: potency is the fitted concentration of half-maximal effect; nearly all actives have a fitted effect of over 30% in size
Method in brief: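 CellTiter-Glo read, 30 min RT, same wells as bla assay; cells ER-beta-UAS-bla HEK293T; 16 hr compound, 37C; medium 2% charcoal-stripped FBS.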

[2] = molecular target: Estrogen receptor (Homo sapiens) (UniProt P03372); test: qHTS assay to identify small molecule agonists of the estrogen receptor alpha (ER-alpha) signaling pathway in the presence of an antagonist (AID 1259383; calls by dose curve; note: top concentration of the series differs between compounds; nearly all actives have a fitted effect of over 15% in size)
Method in brief: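 Stably transfected VM7Luc4E2 reporter cells, kept 5 days in charcoal-stripped serum, received ICI-182,780 at 10.0nM final before compound addition. Following 22hr incubation at 37C and 5% CO2, luciferase signal was read by luminescence.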

[3] = qHTS assay to identify small molecule agonists or antagonists of the thyroid stimulating hormone receptor (TSHR) signaling pathway - wild type cell line counter screen (AID 1259384; calls by dose curve)
Method in brief: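 Wild-type HEK293 cells were plated 18 h at 37 C/5% CO2, pin-dosed with compound plus Ro20-1724 medium, held 30 min at room temperature, then given cAMP-d2 and anti-cAMP-cryptate; fluorescence was read after 1 h. Fifteen concentrations, triplicate.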

[4] = molecular target: Thyrotropin receptor (Homo sapiens) (UniProt P16473); test: qHTS assay to identify small molecule antagonists of the thyroid stimulating hormone receptor (TSHR) signaling pathway (AID 1259385; calls by dose curve; note: nearly all actives have a fitted effect of over 20% in size)
Method in brief: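 TSHR-HEK293 cells were plated and held 18 h at 37C/5% CO2, then given compound plus Ro20-1724 and stimulated with TSH at 1.5 ng/mL final. After 30 min at room temperature, cAMP was detected with cAMP-d2/anti-cAMP-cryptate (1 h) by fluorescence.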

[5] = qHTS assay to identify small molecule antagonists of the TGF-beta/Smad signaling pathway - cell viability counter screen (AID 1346824); note: nearly all actives have a fitted effect of over 50% in size
Method in brief: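 SBE-bla HEK 293T cells were plated overnight at 37 C, then given compounds in DMSO plus TGF-beta1 (added as 0.25 ng/mL solution) for 5 hr. After the bla read, CellTiter-Glo was added to the same wells and luminescence read after 30 min at room temperature.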

[6] = qHTS assay to identify small molecule agonists of the TGF-beta/Smad signaling pathway - cell viability counter screen (AID 1346829); note: top concentration of the series differs between compounds; nearly all actives have a fitted effect of over 45% in size
Method in brief: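 Compound-treated SBE-bla HEK 293T cells (5 hr, 37 C) were assessed for viability with CellTiter-Glo in parallel with the reporter read.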

[7] = qHTS assay to identify small molecule agonists of the TGF-beta/Smad signaling pathway (AID 1346859; active = well fitted activation curve with a large enough effect in the signal ratio in the repeat runs, not every such curve was filed as active; the % refers to the signal ratio; note: series mostly up to about 77 µM)
Method in brief: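 SBE-bla HEK293T cells plated overnight, then compound exposure for 5 h at 37 C. Beta-lactamase reporter read with LiveBLAzer B/G FRET substrate after 2 h at room temperature, fluorescence at 405 nm excitation, 460/530 nm emission.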

[8] = molecular target: Thyrotropin-releasing hormone receptor (Homo sapiens) (UniProt P34981); test: qHTS assay to identify small molecule antagonists of the thyrotropin-releasing hormone receptor (TRHR) signaling pathway (AID 1346877; active = well fitted inhibition curve with a large enough effect in the repeat runs, not every such curve was filed as active; note: potency is the fitted concentration of half-maximal effect)
Method in brief: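 Following an 18 h incubation at 37 °C and a 2 h calcium dye load, TRHR-HEK293 cells were exposed to compound (5 min, room temperature) and challenged with TRH, 1 nM final.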

[9] = molecular target: Thyrotropin-releasing hormone receptor (Homo sapiens) (UniProt P34981); test: qHTS assay to identify small molecule agonists of the thyrotropin-releasing hormone receptor (TRHR) signaling pathway (AID 1346891; calls by dose curve; note: series mostly up to about 58 µM)
Method in brief: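 HEK293 cells expressing TRHR plated 18 h at 37 C/5% CO2, calcium dye-loaded 2 h at 37 C, then compound added (agonist mode); kinetic calcium fluorescence read 3 min at 1 s intervals; 15 concentrations in triplicate.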

[10] = molecular target: Androgen receptor (Homo sapiens) (UniProt P10275); test: qHTS assay to identify small molecule agonists of the androgen receptor (AR) signaling pathway in the presence of an antagonist (AID 1259381; calls by dose curve; note: nearly all actives have a fitted effect of over 15% in size)
Method in brief: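 Test compounds at 15 concentrations were incubated for 16hr with MDA-kb2 reporter cells in presence of 3.0uM nilutamide (final). Signal: ONE-Glo luciferase luminescence.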

[11] = qHTS assay to identify small molecule agonists of the estrogen receptor alpha (ER-alpha) signaling pathway in the presence of an antagonist - cell viability counter screen (AID 1259386);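 note: cells exposed to compounds for 22 h at 37 °C before the viability read; nearly all actives have a fitted effect of over 30% in size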; note: potency is the fitted concentration of half-maximal effect
Method in brief: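 Viability counter screen using VM7Luc4E2 (full-length ER-alpha, four ERE-luciferase). The cells were treated with compounds alongside ICI-182,780 10.0nM for 22hr, and live-cell protease fluorescence was quantified with CellTiter-Fluor.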

[12] = molecular target: Progesterone receptor (Homo sapiens) (UniProt P06401); test: qHTS assay to identify small molecule antagonists of the progesterone receptor (PR) signaling pathway (AID 1346795; active = well fitted inhibition curve with a large enough effect in the signal ratio in the repeat runs, not every such curve was filed as active; the % refers to the signal ratio; note: potency is the fitted concentration of half-maximal effect)
Method in brief: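 PR-UAS-bla HEK293T cells with beta-lactamase reporter under UAS control, in 2% charcoal-stripped FBS, treated with compounds plus 1 nM promegestone (R5020, final) for 16 hr at 37C. Read-out: FRET beta-lactamase substrate fluorescence after 2 hr at room temperature.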

[13] = Human pregnane X receptor (PXR) small molecule agonists, qHTS cell viability counter screen (AID 1346977); note: nearly all actives have a fitted effect of over 50% in size; note: potency is the fitted concentration of half-maximal effect
Method in brief: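 PXR-Luc HepG2 cells (2,000/well, 5% charcoal-stripped FBS) preincubated 5 hr, then exposed to compounds 24 hr at 37 C. Viability read in the same wells by CellTiter-Fluor fluorescence, reagent added at 23 hr, 1 hr incubation.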

[14] = qHTS assay to identify small molecule agonists of the androgen receptor (AR) signaling pathway in the presence of an antagonist - cell viability counter screen (AID 1259379); note: nearly all actives have a fitted effect of over 25% in size; note: potency is the fitted concentration of half-maximal effect
Method in brief: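 Seed MDA-kb2 at 3,000 cells/well; incubate 5 hr, 37C, 0% CO2. Add nilutamide to 3.0uM final, then pin compounds at 15 concentrations. Incubate 16 hr. Add CellTiter-Fluor at 15 hr, read fluorescence after 1 hr.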

[15] = qHTS assay to identify small molecule antagonists of the estrogen receptor beta (ER-beta) signaling pathway - cell viability counter screen (AID 1259382); note: nearly all actives have a fitted effect of over 55% in size; note: potency is the fitted concentration of half-maximal effect
Method in brief: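 In this multiplexed counter screen, cells were seeded at 2,000 per well in medium with 2% charcoal-stripped FBS and incubated 6 hr before compound and 1nM final E2 were added. Sixteen hours later, ATP-based luminescence reported viability.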

[16] = qHTS assay to identify small molecule antagonists of the progesterone receptor (PR) signaling pathway - cell viability counter screen (AID 1346798); note: nearly all actives have a fitted effect of over 50% in size; note: potency is the fitted concentration of half-maximal effect
Method in brief: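 PR-UAS-bla HEK293T cells, 3,000/well in 2% charcoal-stripped FBS medium, dosed with compounds plus R5020 agonist and incubated 16 h at 37C. Viability then measured in the same wells by CellTiter-Glo luminescence after 30 min at RT.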

[17] = molecular target: Progesterone receptor (Homo sapiens) (UniProt P06401); test: qHTS assay to identify small molecule agonists of the progesterone receptor (PR) signaling pathway (AID 1346784; calls by dose curve; note: nearly all actives have a fitted effect of over 30% in size)
Method in brief: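 PR-UAS-bla HEK 293T cells (beta-lactamase reporter under UAS) in 2% charcoal-stripped FBS, dosed with 23 nL compound after 6 hr, incubated 16hr at 37C. LiveBLAzer B/G FRET substrate added, fluorescence read after 2 hours.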

[18] = qHTS assay to identify small molecule agonists of the progesterone receptor (PR) signaling pathway - cell viability counter screen (AID 1346799; calls by dose curve; note: nearly all actives have a fitted effect of over 45% in size; note: potency is the fitted concentration of half-maximal effect)
Method in brief: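 Counter screen in the PR-UAS-bla HEK293T wells (2% charcoal-stripped FBS, 16 h compound exposure at 37 C) after the bla read. CellTiter-Glo added, 30 min at room temperature, luminescence read as cell viability.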

Sequence of Thyrotropin-releasing hormone receptor (Homo sapiens) (P34981 whole entry, looked up): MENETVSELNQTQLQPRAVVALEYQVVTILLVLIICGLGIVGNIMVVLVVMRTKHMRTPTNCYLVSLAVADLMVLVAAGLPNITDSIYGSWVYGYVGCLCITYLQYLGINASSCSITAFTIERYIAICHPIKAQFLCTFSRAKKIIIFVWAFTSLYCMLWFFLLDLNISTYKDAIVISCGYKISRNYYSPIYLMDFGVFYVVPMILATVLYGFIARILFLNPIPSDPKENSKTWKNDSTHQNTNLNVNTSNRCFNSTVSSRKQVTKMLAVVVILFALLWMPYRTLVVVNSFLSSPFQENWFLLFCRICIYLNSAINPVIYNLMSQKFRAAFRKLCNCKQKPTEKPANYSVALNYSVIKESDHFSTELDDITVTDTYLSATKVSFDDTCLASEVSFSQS
Sequence of Estrogen receptor (Homo sapiens) (P03372 whole entry, looked up): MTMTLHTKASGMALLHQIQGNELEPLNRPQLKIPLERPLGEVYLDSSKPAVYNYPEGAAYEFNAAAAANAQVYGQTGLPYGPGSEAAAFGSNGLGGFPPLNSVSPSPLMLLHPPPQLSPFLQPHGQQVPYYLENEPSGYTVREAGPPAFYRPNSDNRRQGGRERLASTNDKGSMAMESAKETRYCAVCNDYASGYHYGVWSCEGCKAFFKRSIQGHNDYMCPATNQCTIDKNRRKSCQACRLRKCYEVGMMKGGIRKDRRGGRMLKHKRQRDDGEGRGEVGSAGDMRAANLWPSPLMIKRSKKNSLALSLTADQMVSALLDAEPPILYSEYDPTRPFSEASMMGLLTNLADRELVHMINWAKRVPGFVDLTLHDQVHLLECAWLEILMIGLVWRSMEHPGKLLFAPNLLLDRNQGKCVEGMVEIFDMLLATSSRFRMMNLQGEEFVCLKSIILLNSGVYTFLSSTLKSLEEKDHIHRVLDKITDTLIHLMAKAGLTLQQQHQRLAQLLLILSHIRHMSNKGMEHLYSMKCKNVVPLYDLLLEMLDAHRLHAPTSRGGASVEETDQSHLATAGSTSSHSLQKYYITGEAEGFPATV
Sequence of Thyrotropin receptor (Homo sapiens) (P16473 whole entry, looked up): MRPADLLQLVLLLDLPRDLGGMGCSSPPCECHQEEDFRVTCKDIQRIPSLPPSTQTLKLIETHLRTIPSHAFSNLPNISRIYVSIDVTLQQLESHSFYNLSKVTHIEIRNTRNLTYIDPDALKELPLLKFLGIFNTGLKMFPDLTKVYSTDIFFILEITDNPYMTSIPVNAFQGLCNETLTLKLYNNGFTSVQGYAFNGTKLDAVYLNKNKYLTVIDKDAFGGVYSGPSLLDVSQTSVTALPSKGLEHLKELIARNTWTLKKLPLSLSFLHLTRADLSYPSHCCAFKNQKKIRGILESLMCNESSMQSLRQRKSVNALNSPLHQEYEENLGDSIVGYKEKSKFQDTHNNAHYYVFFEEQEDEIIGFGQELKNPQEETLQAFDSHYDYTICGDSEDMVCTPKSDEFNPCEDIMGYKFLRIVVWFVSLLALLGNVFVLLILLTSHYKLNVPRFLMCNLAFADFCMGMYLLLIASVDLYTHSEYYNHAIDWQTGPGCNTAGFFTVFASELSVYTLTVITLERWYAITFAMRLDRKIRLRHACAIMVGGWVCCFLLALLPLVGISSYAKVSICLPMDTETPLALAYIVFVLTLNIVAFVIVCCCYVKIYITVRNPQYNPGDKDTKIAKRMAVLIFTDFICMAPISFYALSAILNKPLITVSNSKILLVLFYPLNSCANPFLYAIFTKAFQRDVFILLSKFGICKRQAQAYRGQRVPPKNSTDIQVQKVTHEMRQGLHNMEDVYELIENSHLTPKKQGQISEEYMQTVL
Sequence of Progesterone receptor (Homo sapiens) (P06401 whole entry, looked up): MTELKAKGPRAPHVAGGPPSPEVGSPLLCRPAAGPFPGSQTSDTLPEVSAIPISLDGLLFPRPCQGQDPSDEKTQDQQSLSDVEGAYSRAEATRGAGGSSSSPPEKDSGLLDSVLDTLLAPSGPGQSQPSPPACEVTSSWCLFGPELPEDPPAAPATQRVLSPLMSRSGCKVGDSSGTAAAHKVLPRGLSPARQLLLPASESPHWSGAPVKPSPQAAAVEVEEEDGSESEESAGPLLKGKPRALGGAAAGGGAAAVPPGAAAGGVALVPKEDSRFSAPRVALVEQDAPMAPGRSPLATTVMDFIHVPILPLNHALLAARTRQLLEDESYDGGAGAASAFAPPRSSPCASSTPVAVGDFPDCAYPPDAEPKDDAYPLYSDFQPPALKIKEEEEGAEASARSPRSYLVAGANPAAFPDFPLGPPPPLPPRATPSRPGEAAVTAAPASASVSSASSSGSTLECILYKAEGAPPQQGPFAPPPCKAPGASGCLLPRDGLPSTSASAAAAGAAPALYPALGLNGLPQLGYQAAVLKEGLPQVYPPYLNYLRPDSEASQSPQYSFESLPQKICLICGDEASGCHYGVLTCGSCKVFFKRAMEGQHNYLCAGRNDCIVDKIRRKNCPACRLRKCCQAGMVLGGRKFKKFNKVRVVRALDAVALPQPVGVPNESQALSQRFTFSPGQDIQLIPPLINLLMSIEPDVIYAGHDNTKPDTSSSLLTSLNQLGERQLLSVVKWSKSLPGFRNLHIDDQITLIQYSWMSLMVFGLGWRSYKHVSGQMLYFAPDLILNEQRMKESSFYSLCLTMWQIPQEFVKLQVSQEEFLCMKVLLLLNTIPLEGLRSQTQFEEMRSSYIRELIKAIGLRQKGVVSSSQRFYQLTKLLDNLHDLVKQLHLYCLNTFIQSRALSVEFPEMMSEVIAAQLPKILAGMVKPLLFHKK
Sequence of Androgen receptor (Homo sapiens) (P10275 whole entry, looked up): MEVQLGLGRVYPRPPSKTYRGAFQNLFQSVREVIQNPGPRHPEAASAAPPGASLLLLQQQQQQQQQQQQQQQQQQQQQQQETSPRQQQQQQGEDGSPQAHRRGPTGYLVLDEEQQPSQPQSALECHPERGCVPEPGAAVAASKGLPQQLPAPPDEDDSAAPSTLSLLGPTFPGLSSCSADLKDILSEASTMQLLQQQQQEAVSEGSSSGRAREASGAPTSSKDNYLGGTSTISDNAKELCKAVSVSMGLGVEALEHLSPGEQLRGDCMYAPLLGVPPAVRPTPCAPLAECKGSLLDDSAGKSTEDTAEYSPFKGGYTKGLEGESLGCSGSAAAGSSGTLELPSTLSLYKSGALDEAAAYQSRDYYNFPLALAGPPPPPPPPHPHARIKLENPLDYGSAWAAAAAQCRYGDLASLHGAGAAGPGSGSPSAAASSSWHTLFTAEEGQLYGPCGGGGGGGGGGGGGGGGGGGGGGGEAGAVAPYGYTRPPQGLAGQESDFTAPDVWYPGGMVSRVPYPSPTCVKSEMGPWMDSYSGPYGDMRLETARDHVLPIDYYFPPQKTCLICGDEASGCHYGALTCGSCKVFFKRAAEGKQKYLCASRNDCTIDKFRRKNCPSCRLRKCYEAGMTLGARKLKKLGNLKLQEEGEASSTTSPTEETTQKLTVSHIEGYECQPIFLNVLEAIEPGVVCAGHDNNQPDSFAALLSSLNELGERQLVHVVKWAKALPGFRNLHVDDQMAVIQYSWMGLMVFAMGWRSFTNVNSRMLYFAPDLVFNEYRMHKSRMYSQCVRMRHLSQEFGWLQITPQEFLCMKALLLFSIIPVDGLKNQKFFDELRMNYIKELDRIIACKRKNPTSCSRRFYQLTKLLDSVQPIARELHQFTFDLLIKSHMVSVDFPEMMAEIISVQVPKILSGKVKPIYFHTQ

Structure (SMILES) | Potency [1] | Potency [2] | outcome [3] | Potency [4] | Potency [5] | Potency [6] | outcome [7] | Potency [8] | Potency [9] | Potency [10] | Potency [11] | Potency [12] | Potency [13] | Potency [14] | Potency [15] | Potency [16] | Potency [17] | Potency [18]
Nc1ccc(Cc2ccc(N)c(Cl)c2)cc1Cl | 18.7 µM (active) | inactive | inactive | inactive | inactive | inactive | inactive | inactive | inactive |  |  |  |  |  |  |  |  | 
CC(C)(C)C(O)C(Oc1ccc(-c2ccccc2)cc1)n1cncn1 (stereo unspecified) |  | inactive | inactive | inactive | inactive | inactive | inactive | inactive | inactive | inactive | inactive | 61.1 µM (active) | 61.1 µM (active) |  |  |  |  | 
CN(C)[C@@H]1C(=O)C(C(N)=O)=C(O)[C@@]2(O)C(=O)C3=C(O)c4c(O)ccc(Cl)c4[C@@](C)(O)[C@H]3C[C@@H]12 |  |  | inactive |  | inactive | inactive |  | inactive | inactive |  | inactive |  |  | inactive | inactive | inactive |  | 
BrC(Br)C(Br)(Br)Br |  | inactive | inactive | inactive | inactive | inactive | inactive | 34 µM (active) | inactive |  | inactive | inactive | inactive |  | inactive | inactive | inactive | inactive
O=[N+]([O-])c1c2ccccc2cc2ccccc12 |  |  | inactive |  | inactive | inactive |  | inactive | inactive |  |  |  |  |  |  | 27 µM (active) |  | 
CCOCn1c(-c2ccc(Cl)cc2)c(C#N)c(Br)c1C(F)(F)F |  | inactive | inactive |  |  |  |  | inactive | inactive |  | 8.63 µM (active) |  | 0.864 µM (active) | 6.86 µM (active) | 34.4 µM (active) | 12.2 µM (active) |  | 12.2 µM (active)
